Vif-A3F inh – qHTS for Inhibitors of Vif-A3F Interactions: qHTS; HeLa A3F-eYFP + Vif (tagged APOBEC3F with the HIV-1 protein that degrades it), YFP fluorescence increase; Potency, µM (doses to about 46.1 µM); 390,000 tested, 0.2% active; further: nearly all actives have a fitted effect of over 65% in size
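HeLa cells stably expressing Vif plus C-terminally eYFP-tagged A3F were seeded, incubated overnight at 37 deg C, dosed with compound, incubated overnight again at 37 deg C. Yellow fluorescence (Ex 488/Em 500-530) reported blocked Vif-mediated A3F-eYFP degradation.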
Vif-A3G inh – qHTS for Inhibitors of Vif-A3G Interactions: qHTS. AID 602310, 2012. Potency, µM (doses to about 46.1 µM), actives largely listed as inhibitors. DNA dC->dU-editing enzyme APOBEC-3G (Homo sapiens), Q9HC16. 410,000 tested, 0.076% active. HeLa A3G-eYFP + Vif (tagged APOBEC3G with the HIV-1 protein that degrades it), YFP fluorescence, overnight; further: nearly all actives have a fitted effect of over 60% in size
Target sequence (Q9HC16 whole entry, looked up): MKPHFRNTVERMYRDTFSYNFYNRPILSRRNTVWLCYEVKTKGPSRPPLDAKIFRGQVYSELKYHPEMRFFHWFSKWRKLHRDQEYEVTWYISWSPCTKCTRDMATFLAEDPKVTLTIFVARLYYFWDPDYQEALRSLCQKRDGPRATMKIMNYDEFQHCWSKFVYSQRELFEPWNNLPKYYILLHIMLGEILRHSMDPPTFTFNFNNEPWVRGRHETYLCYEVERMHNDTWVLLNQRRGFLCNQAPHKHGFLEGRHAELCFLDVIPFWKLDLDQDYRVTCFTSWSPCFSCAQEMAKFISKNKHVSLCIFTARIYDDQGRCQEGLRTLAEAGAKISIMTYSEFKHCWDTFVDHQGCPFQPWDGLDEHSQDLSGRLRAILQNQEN
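Read-out is eYFP fluorescence (Ex 488/Em 500-530) from Vif-expressing HeLa A3G-eYFP cells; more signal means A3G escaped Vif-mediated degradation. Cells plated overnight, compound pinned in, incubated overnight at 37 deg C.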
Anesthetic bind – qHTS Assay for Identification of Novel General Anesthetics | Ferritin light chain (Equus caballus), P02791 | AID 485281, 2010 | apoferritin/1-aminoanthracene competitive binding, fluorescence | 350,000 tested, 0.074% active | Potency, µM (top dose mostly 77.5 µM), usual class: inhibitors; further: nearly all actives have a fitted effect of over 20% in size
Target sequence (P02791 2-175 limits assumed): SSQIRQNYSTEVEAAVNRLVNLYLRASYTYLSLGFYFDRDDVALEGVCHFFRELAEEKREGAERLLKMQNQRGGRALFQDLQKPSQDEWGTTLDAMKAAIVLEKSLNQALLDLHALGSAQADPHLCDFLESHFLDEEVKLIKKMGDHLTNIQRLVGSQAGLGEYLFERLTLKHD
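Steps: apoferritin (10 uM) was premixed with half-saturated 1-AMA in PBS, compounds were pin-transferred, plates stood 10 min at room temperature, fluorescence was read at 380/535 nm, and curves were fitted with a Hill equation.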
Epigenetic derep – Quantitative High-Throughput Screen for Regulators of Epigenetic Control | murine LDR cells, GFP reporter derepression, 30 h | Potency, µM (doses to about 53.9 µM), hits mostly activators | 280,000 tested, 0.2% active; further: nearly all actives have a fitted effect of over 60% in size
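Readout is the number of GFP-expressing murine LDR cells, counted by cytometry following washing. Cells were treated with compound for 30 h at 37 C; the stably integrated CMV-GFP locus is normally silent.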
LDHA block – qHTS assay for inhibitors of human lactate dehydrogenase | L-lactate dehydrogenase A chain (Homo sapiens), P00338 | purified LDHA, NADH/diaphorase-resazurin fluorescence; active compounds read low | activity change, % (values are at about 110 or 230 µM) | 480,000 tested, 0.15% active; in the data active means activity change below about -30%; inconclusive means mostly about -25% to -30%
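Enzyme activity of human lactate dehydrogenase 5 (2 nM; 0.06 mM NADH, 0.2 mM pyruvate, 5 min, RT) is measured via a resazurin/diaphorase fluorescence readout of residual NADH.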
Numbers stand for hits; – = inactive; ? = inconclusive; · = not tested or not shown; ! = a repeat was not active. This is a sample that favours compounds with a hit; in the whole collection about 0.49% have one here. Unless noted, the call rests on the fitted dose curve; in most records, active means well fitted curve in the direction sought with a large enough effect; inconclusive means small, poorly fitted or top-dose-only effect, or another doubt; inactive means no such curve, though single readings can be large; an effect the other way counts as inactive or inconclusive.

SMILES	Vif-A3F inh	Vif-A3G inh	Anesthetic bind	Epigenetic derep	LDHA block
CNC(=O)CNC(=O)c1cc2cc(C)ccc2nc1C	·	·	·	·	–
CCN(CC)CCCC(C)Nc1nc(C)cc(Nc2ccc3nc(C)cc(N)c3c2)n1 (configuration not stated)	·	·	–	–	·
COc1cc(Nc2nc3ccccc3n3nnnc23)cc(OC)c1OC	6.3µM	?	–	?	–
COc1ccc(-n2c(O)c(/C=N/NS(=O)(=O)c3ccc(C)c([N+](=O)[O-])c3)c3ccccc3c2=O)cc1OC	13µM	3.5µM	–	–	–
CCCc1cc(=O)c2ccc(OCC(C)=O)cc2o1	–	–	–	–	–
NS(=O)(=O)c1cc(Br)c2c(c1)S(=O)(=O)NCN2	–	–	·	·	-37
Cc1cc(NC(=O)c2ccco2)cc(-c2nc3cc(Cl)ccc3o2)c1O	11µM	?	–	?	–
COc1cc(/C=C2\SC(=O)N(CCNC(=O)c3sc4cc(F)ccc4c3Cl)C2=O)cc(OC)c1OC	–	–	–	18µM	–
O=C(Nc1ccc2oc(-c3cccnc3)nc2c1)c1ccc([N+](=O)[O-])o1	–	–	–	–	–
O=C(c1ccco1)N1CCN(C(=O)N2CCCCC2)CC1	–	–	–	–	–
CCN(CC)c1ccc2cc(-c3nnc(Nc4ccc(C)cc4)s3)c(=O)oc2c1	–	–	–	0.1µM	–
COc1ccc(OCCSc2nc(N)cc(N)n2)cc1	–	–	–	–	–
COc1cccc(Cn2nc3c4cc(F)ccc4n(Cc4ccc(F)cc4)cc-3c2=O)c1	?	–	–	·	–
Cc1ccc(-c2nsc(NC(=O)c3oc4ccc(Cl)cc4c3C)n2)s1	·	·	·	·	–
CCOC(=O)C(C(=O)OCC)c1cc(Br)c2noc3c2c1C(=O)c1ccccc1-3	?	–	–	3.55µM	–
COc1ccc(OCc2nnc3n2N=C(c2ccc(Br)cc2)CS3)cc1	–	–	14µM	–	–
COc1ccc2[nH]c3c(c2c1)CCNC3c1ccc([N+](=O)[O-])o1 (configuration not stated)	25.1µM	?	–	·	–
N#Cc1cn2ncnc2nc1N	·	·	·	·	-31
COc1ccccc1-n1[nH]c(C)c(Cc2ccccc2Cl)c1=O	·	·	·	·	-44
COc1ccccc1C1=NOC(C(=O)NCc2ccccc2)C1 (configuration not stated)	·	·	·	·	–
O=C(NCc1cccc(C(F)(F)F)c1)c1cccc2c1C(=O)c1ccc(N3CCC(Cc4ccccc4)CC3)cc1S2(=O)=O	22.4µM	?	·	·	–
N#CCOC(=O)CC(NC(N)=O)c1ccccc1 (configuration not stated)	·	·	·	·	–
Cc1[nH]c2ccccc2c1/C=C/C(=O)c1ccccc1	28µM	?	–	?	–
CCOC(=O)c1ccc(NC(=S)Nc2cccc(C)n2)cc1	11µM	–	–	–	–
Cc1nc(C)c(-c2ccc(SCC(=O)Nc3ccccc3F)nn2)s1	–	–	22µM	–	–
SMILES	Vif-A3F inh	Vif-A3G inh	Anesthetic bind	Epigenetic derep	LDHA block
O=C(Nc1ccccc1)c1ccc(S(=O)(=O)N2CCCC2)cc1	–	–	–	–	–
COCCN(CCOC)Cc1c(O)ccc2c1O/C(=C\c1ccc(C)o1)C2=O	25µM	–	–	·	–
COc1ccc(C(=O)NC(C)c2ccc(-n3ccnc3)cc2)c(OC)c1OC (configuration not stated)	–	–	–	·	–
CN(Cc1c(C(=O)N/N=C/c2cccc(F)c2)nnn1-c1nonc1N)c1ccccc1	–	–	?	·	–
COc1ccccc1NC(=O)CSc1nccn1Cc1ccc(F)cc1	–	–	–	·	–
CC(NC(=O)c1cc2ccccc2o1)c1ccccc1 (configuration not stated)	–	–	–	16µM!	–
Brc1cccc(OCCN2CCCCC2)c1	–	–	–	–	-33
COc1cc(C2Nc3ccccc3NC3=C2C(=O)CC(c2ccc(OC)c(OC)c2)C3)ccc1O (configuration not stated)	–	–	–	–	–
O=C(Nc1cc([N+](=O)[O-])ccc1O)c1ccc2c(c1)C(=O)N(Cc1ccco1)C2=O	–	–	–	·	-55.5
COCCNC(=O)C1(C(F)(F)F)CC(CCCO)CCCO1 (configuration not stated)	–	–	–	·	–
COC(=O)c1sccc1NC(=S)Nc1cc(C)cc(C)c1	25µM	–	–	–	–
CCOc1ccc(NC(=O)/C(C#N)=C/c2ccc(N3CCCC3)c(C)c2)cc1	2.5µM	4µM	–	–	–
COc1cc2c3nnc(-c4ccc(F)cc4)c-3cn(Cc3cccc(C)c3)c2cc1OC	?	–	–	3.5µM	–
COc1ccc(-c2nn(CC(=O)N3CCCCC3)c(=O)c3ccccc23)cc1	·	·	?	–	·
CC[N+](C)(C)c1ccc(/C=C/c2ccc3ccccc3n2)cc1	·	–	·	·	–
Cc1ccc(CNC(=O)c2cc(COc3c(F)cccc3F)on2)s1	?	–	13µM	–	–
COc1ccc(NC(=O)c2cccc([N+](=O)[O-])c2)cc1	–	–	–	–	–
O=C(Nc1cc([N+](=O)[O-])ccc1O)c1cccc([N+](=O)[O-])c1	–	–	–	·	–
Clc1cccc(OCCN2CCOCC2)c1	–	–	?	–	-34
COc1ccccc1NC(=O)C1=C(C)Nc2nc(-c3ccco3)nn2C1c1ccccc1 (configuration not stated)	–	–	–	–	–
O=C(CCc1ccccc1)NC1(C(F)(F)F)C(=O)Nc2c1c(=O)[nH]c(=O)n2Cc1ccccc1 (configuration not stated)	·	·	·	·	-35
CCc1ccc(NC(=O)c2nc3ccccc3nc2N2CCN(C)CC2)cc1	·	·	·	·	–
COC(=O)Cn1c(C)c(/C=C/c2cc[n+](C)cc2)c2ccccc21	11µM	?	–	·	–
Cc1cc(NC(=O)/C(C#N)=C\c2ccc(-c3ccc(SC(F)F)cc3)o2)n(-c2ccccc2)n1	10µM	?	·	·	–
COC(=O)Cn1cnc2sc(C)c(S(=O)(=O)N3CCN(c4ccccc4OC)CC3)c2c1=O	–	–	–	–	–
SMILES	Vif-A3F inh	Vif-A3G inh	Anesthetic bind	Epigenetic derep	LDHA block
C[C@H](CO)N1C[C@H](C)[C@@H](CN(C)S(=O)(=O)c2cccs2)Oc2c(NC(=O)c3ccncc3)cccc2C1=O	–	–	·	·	–
O=C1ON=C(c2ccccc2)/C1=C/c1ccc(OS(=O)(=O)c2ccccc2)cc1	–	–	–	–	-38.6
COc1ccc(/C=C2\SC(N)=NC2=O)cc1	–	–	–	·	–
OCCCn1c(C2CCCN2c2nc(-c3ccc(F)cc3)cs2)nc2cc(Cl)c(N3CCCCC3)cc21 (configuration not stated)	25µM	–	·	·	–
CC(C(=O)Nc1ccc2c(c1)OCO2)N(C)CC(=O)Nc1ccc(Cl)cc1 (configuration not stated)	?	–	·	·	?
O=C(CN1CCN(C2CCCCC2)CC1)Nc1ccccc1-c1ccccc1	–	–	–	–	?

Compound activity (PubChem)
